An excerpt weighted towards active compounds, which were near 1.1% of everything screened.
GalR3 antag = antagonists of human GalR3; O60755; HEK293 GalR3-CNG cAMP membrane potential fluorescence; galR3 body fused to GalR1 C-terminus; inhibition, % at 3 µM; 0.44% of 360,000 active; AID 651719;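 active = inhibition above the screen-wide average plus 3 SD, cut at about 13% in these data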;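 also: forskolin and galanin both at EC90 stimulate the cells; cAMP rise reported by CNG channel membrane potential dye signal; 0% = forskolin plus galanin with DMSO and 100% = forskolin alone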
NCOA1 inh = human NCOA1 inhibition | HEK293 GAL4-SRC1 luciferase reporter, luminescence | inhibition, % at 3.6 µM | Q15788 | 0.12% of 360,000 active;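 active = inhibition above the campaign mean plus 3 SD, with each screening campaign given its own cutoff, cut at about 60% in these data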;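 also: 0% = DMSO treated cells and 100% = gossypol at 36 µM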
COUP-TFII inh = NR2F2 (human) inhibition, primary screen | HEK293T NGFI-A luciferase reporter, luminescence | inhibition, % at 8.6 µM | 0.7% of 370,000 active | AID 686940;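 active = inhibition above a per-plate cutoff, mean inhibition of test wells between control levels plus 3 SD, cut at about 38% in these data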;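 also: cells cotransfected with COUP-TFII expression vector driving the NGFI-A reporter; 0% = median of COUP-TF2 test wells and 100% = reporter-only cells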
NCOA2 inhibitor = human SRC2 (NCOA2) inhibition; 0.17% of 370,000 active; Q15596; inhibition, % at 9 µM; AID 651957; HEK293 GAL4-SRC2 luciferase reporter, luminescence;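 active = inhibition above the mean inhibition of all tested compounds plus 3 SD, set per campaign, cut at about 52% in these data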;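 also: 0% = DMSO treated cells and 100% = cells given Gossypol at 36 µM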
Target sequence (Q15596 whole entry, looked up, the tested form may be a part): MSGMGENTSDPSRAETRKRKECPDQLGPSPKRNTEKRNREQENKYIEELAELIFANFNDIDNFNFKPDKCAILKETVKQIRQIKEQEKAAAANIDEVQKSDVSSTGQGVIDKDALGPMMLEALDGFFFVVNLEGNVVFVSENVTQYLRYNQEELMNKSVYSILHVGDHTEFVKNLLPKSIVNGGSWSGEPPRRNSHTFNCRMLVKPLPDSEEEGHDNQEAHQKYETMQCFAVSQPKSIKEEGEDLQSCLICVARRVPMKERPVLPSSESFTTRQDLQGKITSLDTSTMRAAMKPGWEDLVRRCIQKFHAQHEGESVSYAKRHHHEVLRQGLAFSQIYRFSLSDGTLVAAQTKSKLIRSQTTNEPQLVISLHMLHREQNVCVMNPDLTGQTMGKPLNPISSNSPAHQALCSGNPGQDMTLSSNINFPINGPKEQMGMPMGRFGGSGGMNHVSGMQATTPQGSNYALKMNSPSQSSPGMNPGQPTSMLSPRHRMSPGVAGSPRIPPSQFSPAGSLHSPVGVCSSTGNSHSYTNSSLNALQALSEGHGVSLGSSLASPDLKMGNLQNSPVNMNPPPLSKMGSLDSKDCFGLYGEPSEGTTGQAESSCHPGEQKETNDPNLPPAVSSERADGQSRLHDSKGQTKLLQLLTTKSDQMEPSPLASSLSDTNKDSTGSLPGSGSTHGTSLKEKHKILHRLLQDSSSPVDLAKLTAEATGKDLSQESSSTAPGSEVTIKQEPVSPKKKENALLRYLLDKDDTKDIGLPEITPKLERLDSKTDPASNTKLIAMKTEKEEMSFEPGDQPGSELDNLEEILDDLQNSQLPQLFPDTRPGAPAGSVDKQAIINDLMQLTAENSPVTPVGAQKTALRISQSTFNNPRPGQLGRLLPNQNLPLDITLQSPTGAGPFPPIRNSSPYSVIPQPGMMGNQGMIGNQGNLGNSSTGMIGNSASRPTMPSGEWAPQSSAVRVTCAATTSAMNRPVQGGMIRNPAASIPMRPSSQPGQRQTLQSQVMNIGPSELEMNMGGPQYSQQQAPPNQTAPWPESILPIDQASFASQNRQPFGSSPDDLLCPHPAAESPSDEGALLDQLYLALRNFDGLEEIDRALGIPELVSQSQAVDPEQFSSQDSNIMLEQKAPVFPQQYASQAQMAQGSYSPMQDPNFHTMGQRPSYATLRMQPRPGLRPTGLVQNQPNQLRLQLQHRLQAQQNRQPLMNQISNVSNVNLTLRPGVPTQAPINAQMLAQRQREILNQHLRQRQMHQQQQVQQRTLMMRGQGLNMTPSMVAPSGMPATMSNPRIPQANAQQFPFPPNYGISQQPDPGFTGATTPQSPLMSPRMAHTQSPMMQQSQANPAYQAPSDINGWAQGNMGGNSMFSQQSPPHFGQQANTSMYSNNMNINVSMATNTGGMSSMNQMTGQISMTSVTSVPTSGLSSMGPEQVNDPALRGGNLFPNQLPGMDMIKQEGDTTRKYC
SRC3 inh = human NCOA3 inhibition | HEK293 GAL4-SRC3 luciferase reporter, luminescence | Q9Y6Q9 | inhibition, % at 3.6 µM | 0.17% of 360,000 active;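 active = inhibition above a per-campaign cutoff, the mean of all compounds plus 3 SD, cut at about 60% in these data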;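 also: 0% = DMSO-treated cells and 100% = gossypol-treated cells at 36 µM; higher means less SRC3-driven luciferase light from the GAL4 reporter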
NR5A2 inv ag = NR5A2 inverse agonism in reporter assay | 0.13% of 360,000 active | AID 602396 | inhibition, % at 3.6 µM | HEK293T StAR-luciferase reporter, LRH-1 transfected, 24 h | O00482;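 active = inhibition above the mean inhibition of all tested compounds plus 3 SD, cut at about 73% in these data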;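 also: 0% = DMSO wells and 100% = reporter-only cells lacking LRH-1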
VP16 Luc counter = VP16 inhibition counter-screen for COUP-TFII | HEK293 Gal4-VP16 luciferase reporter, luminescence | AID 687007 | shares compounds with COUP-TFII inh | 25% of 2,500 active | inhibition, % at 8.5 µM; in the data active = inhibition above about 13%
COUP-TFII conf = confirmation of human COUP-TFII (NR2F2) inhibitors; shares compounds with COUP-TFII inh; HEK293 NGFI-A luciferase reporter, luminescence; inhibition, % at 8.5 µM; 45% of 2,500 active; AID 687008;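 active = mean inhibition over three repeats above a set limit taken from the earlier primary screen, cut at about 38% in these data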;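 also: 100% = cells given the luciferase reporter alone without the COUP-TF2 vector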
An asterisk follows results filed as active; . = no result given; ! = not confirmed by another sample.

SMILES	GalR3 antag	NCOA1 inh	COUP-TFII inh	NCOA2 inhibitor	SRC3 inh	NR5A2 inv ag	VP16 Luc counter	COUP-TFII conf
COC(=O)C1=C(c2ccc(OC)c(OC)c2)C[C@@H]2CC[C@H]1N2C(=O)NCc1ccco1	-7	1	8	-5	2	3	.	.
O=C1NC2C(O)C(O)C(O)C(O)C2c2cc3c(c(O)c21)OCO3 (stereo unspecified)	-2	93*	80*	75*	92*	98*	29*	80*
COc1ccc2[nH]c(C)c(CCNCc3cc(OC)c(OC)c(OC)c3)c2c1	-5	4	13	2	8	12	.	.
Cc1nc2cc(-c3ccc(Cl)cc3)nn2c(C)c1CCC(=O)N1CCC2(CC1)OCCO2	-3	-4	-9	56*	17	-3	.	.
COc1cccc(C(c2nnnn2-c2ccc3c(c2)OCCO3)N2CCC(n3c(=O)[nH]c4ccccc43)CC2)c1OC (stereo unspecified)	1	32	40*	9	41	9	-2	7
C[C@@H]1CC[C@H]2[C@@H](C)C(=O)O[C@@H]3O[C@@]4(C)CC[C@@H]1[C@]32OO4	-1	6	2	9	-2	23	.	.
CC12CCC(=O)CC1CCC1C2C(=O)CC2(C)C1CCC2(C)O (stereo unspecified)	-4	-7	3	17	9	13	.	.
CC12CC[C@H]3[C@@H](CCC4(O)C[C@H](O)CCC34/C=N/NC(=O)c3ccc(O)cc3)C1(O)CCC2C1=CC(=O)OC1 (stereo partly specified)	-5	-59	-2	3	7	-37	.	.
Cc1cc(N2C(=O)C3CCCN3C2c2sccc2C)no1 (stereo unspecified)	3	7	9	-10	11	-5	.	.
COc1ccc(-n2nnnc2C(CCc2ccccc2)N2CCC(n3c(=O)[nH]c4ccccc43)CC2)cc1 (stereo unspecified)	-5	41	39*	-3	53	41	1	22
N#CC12CC(=O)N1Cc1cnnn1-c1ccccc12 (stereo unspecified)	-7	0	8	-2	13	6	.	.
CCC(C)(O)C(=O)OC1C(=O)OC2CC3C(C)=CC(O)C(O)C3(C)C3C4(O)OCC23C1C(C)C4O (stereo unspecified)	-7	53	75*	29	71*	97*	10	62*
CCN(C=C1CC2C3CC=C4CC(O)CCC4(C)C3CCC2(C)C1=O)CC (stereo unspecified)	-2	1	2	-11	10	5	.	.
CCCCN=C[C@]12CCC(O)CC1(O)CCC1[C@@H]2CC[C@]2(C)[C@H](C3C=CC(=O)O3)CCC12O (stereo partly specified)	8	78*	63*	42	80*	97*	39*	69*
O=C1NCN(c2ccccc2)C12CCN(C(c1cc3ccccc3o1)c1nnnn1C1CCCC1)CC2 (stereo unspecified)	-6	0	-4	-10	-14	-49	.	.
C=C(C=O)CC1CC(O)[C@]2(C)OC3CC4OC5C[C@]6(C)O[C@]7(C)CCC8OC9C[C@]%10(C)OC%11C(C)=CC(=O)OC%11CC%10OC9C[C@@H](C)C8OC7CC6O[C@]5(C)C/C=C\C4OC3CC2O1 (stereo partly specified)	.	.	76*	.	.	.	1	9
CCOC(=O)c1c(C)n(C(C)C)c2ccc(OC)cc12	-9	-4	-21	5	20	-1	.	.
C[C@@H]1C[C@@H]([C@H](O)CC2CC(=O)NC(=O)C2)C(=O)[C@@H](C)C1	0	93*	87*	70*	93*	103*	-2	67*
CCC(C)NC(=O)CCC(=O)OC1O[C@H]2OC3(C)CC[C@H]4[C@H](C)CCC(C1C)C24OO3 (stereo partly specified)	-11	62*	51*	10	77*	91*	12	49*
CCOc1ccc(-c2c(C)n(-c3ccc(OCC)cc3)c3[n+]2CCCCC3)cc1	19*	74*	90*	33	82*	88*	.	.
CCCCn1nnnc1C(CC)N1CCC2(CC1)C(=O)NCN2c1ccccc1 (stereo unspecified)	-6	2	-4	-11	-22	-4	.	.
N#CC(C#N)=Cc1ccc(O)c(O)c1	-1	5	-16	-30	5	-11	.	.
CCOC(=O)[C@]12Cc3cc(Cl)ccc3[C@H]1N(C(C)C)C(=O)c1ccccc12	-8	.	41*	-4	.	34	21*	53*
CC(O)C1C=CC=CC(=O)OC2CC3OC4C5OC5(C)C(O)CC4(COC(=O)C(O)C(C)CCO1)C2(C)C31CO1 (stereo unspecified)	1	96*	92*	73*	94*	100*	25*	92*
CC(=O)OC1(C)CC(C)C(=O)C(C(O)CC2CC(=O)NC(=O)C2)C1 (stereo unspecified)	-5	96*	91*	65*	95*	103*	15*	84*
SMILES	GalR3 antag	NCOA1 inh	COUP-TFII inh	NCOA2 inhibitor	SRC3 inh	NR5A2 inv ag	VP16 Luc counter	COUP-TFII conf
CC(=O)O[C@H]1CC[C@]2(C)C3CC[C@@]4(C)C(C[C@@H](O)[C@@H]4O)C3[C@@H](OC(C)=O)C[C@H]2C1 (stereo partly specified)	-6	-1	9	-10	6	14	.	.
Cc1cccc(CC(c2cccc(C)c2)N(C)C)c1 (stereo unspecified)	1	6	2	-45	6	6	.	.
CC1CCOC(=O)C=CC=CC(=O)OC2CC3OC4C5OC5(C)C(O)CC4(COC(=O)C1O)C2(C)C31CO1 (stereo unspecified)	-6	96*	92*	73*	93*	98*	23*	89*
S=C(NCCc1ccccc1)N1Cc2ccccc2-n2nncc2C1	-6	6	11	12	-7	-3	.	.
C[C@H]1[C@H](OC(=O)CCC(=O)NCc2ccc(C(=O)O)cc2)O[C@@H]2O[C@@]3(C)CC[C@H]4[C@H](C)CC[C@@H]1C24OO3	.	62*	.	.	72*	89*	.	.
Cc1cc(-c2ccccc2)cc(-c2ccccc2)[n+]1CCc1ccccc1	-5	39	38*	17	57	63	15*	26
COC(=O)C1=C(c2ccc(Cl)c(C(F)(F)F)c2)C[C@@H]2CC[C@H]1N2C	-6	-15	6	7	6	-32	.	.
COC(=O)C1=C(c2ccc(OC(F)(F)F)cc2)C[C@@H]2CC[C@H]1N2C(=O)NCc1cc(C)oc1C(F)(F)F	-6	-1	4	-4	13	22	.	.
O=C1/C(=C\c2ccc(Cl)c(Cl)c2)N2CCC1CC2	-2	-8	9	6	16	6	.	.
CC(Cc1ccc(O)cc1)NCC(O)c1cc(O)cc(O)c1 (stereo unspecified)	.	-25	-77	-20	-25	8	.	.
